In the supplement of paper PMC7411054:
Counter-ions that a name gives are not always drawn.

How the values were obtained:
Conditions in all cases: treatment time: 24 h
A549-CANX-COX4 [1] = test: phenotypically active (imaging signature differs from DMSO and reproducible) at any of 0.3-9 uM (binary (1 = active, 0 = inactive)); higher = active
How it was run: (§1)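 Two criteria together defined phenotypic activity: deviation and reproducibility. Deviation meant ≥3 of 4 wells beyond the 95th percentile of Euclidean distances in solvent control wells, and reproducibility meant a median replicate Pearson correlation above the 95th percentile of non-replicates. Wells had been treated for 24 h at 0.3, 1, 3 or 9 µM in fifteen gene-edited A549, HepG2 and WPMY1 reporter lines before live imaging.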

A549-TP53BP1-CLTA [2] = test: as above
How it was run: as §1

HepG2-ACTB-RAB5A [3] = test: as above
How it was run: as §1

HepG2-CANX-COX4 [4] = test: as above
How it was run: as §1

HepG2-GM130-SQSTM1 [5] = test: as above
How it was run: as §1

HepG2-TP53BP1-CLTA [6] = test: as above
How it was run: as §1

HepG2-TUBA1B-RELA [7] = test: as above
How it was run: as §1

WPMY1-ACTB-RAB5A [8] = test: as above
How it was run: as §1

WPMY1-CANX-COX4 [9] = test: as above
How it was run: as §1

WPMY1-GM130-SQSTM1 [10] = test: as above
How it was run: as §1

WPMY1-TP53BP1-CLTA [11] = test: as above
How it was run: as §1

WPMY1-TUBA1B-RELA [12] = test: as above
How it was run: as §1

A549-CANX-COX4 [13] = test: lowest phenotypically active concentration; higher = less potent
How it was run: as §1

A549-TP53BP1-CLTA [14] = test: as above
How it was run: as §1

HepG2-ACTB-RAB5A [15] = test: as above
How it was run: as §1

HepG2-CANX-COX4 [16] = test: as above
How it was run: as §1

HepG2-GM130-SQSTM1 [17] = test: as above
How it was run: as §1

HepG2-TP53BP1-CLTA [18] = test: as above
How it was run: as §1

HepG2-TUBA1B-RELA [19] = test: as above
How it was run: as §1

WPMY1-ACTB-RAB5A [20] = test: as above
How it was run: as §1

WPMY1-CANX-COX4 [21] = test: as above
How it was run: as §1

WPMY1-GM130-SQSTM1 [22] = test: as above
How it was run: as §1

WPMY1-TP53BP1-CLTA [23] = test: as above
How it was run: as §1

WPMY1-TUBA1B-RELA [24] = test: as above
How it was run: as §1

Nc1ccn([C@@H]2O[C@H](CO)[C@@H](O)[C@H]2O)c(=O)n1 [Cytidine]
inactive: phenotypically active (A549-CANX-COX4 [1]) 0 | phenotypically active (A549-TP53BP1-CLTA [2]) 0 | phenotypically active (HepG2-ACTB-RAB5A [3]) 0 | phenotypically active (HepG2-CANX-COX4 [4]) 0 | phenotypically active (HepG2-GM130-SQSTM1 [5]) 0 | phenotypically active (HepG2-TP53BP1-CLTA [6]) 0 | phenotypically active (HepG2-TUBA1B-RELA [7]) 0 | phenotypically active (WPMY1-ACTB-RAB5A [8]) 0 | phenotypically active (WPMY1-CANX-COX4 [9]) 0 | phenotypically active (WPMY1-GM130-SQSTM1 [10]) 0 | phenotypically active (WPMY1-TP53BP1-CLTA [11]) 0 | phenotypically active (WPMY1-TUBA1B-RELA [12]) 0

Nc1cc(C(F)(F)F)c(-c2cc(N3CCOCC3)nc(N3CCOCC3)n2)cn1 [buparlisib]
3 µM: lowest phenotypically active concentration (HepG2-GM130-SQSTM1 [17]) | lowest phenotypically active concentration (HepG2-TP53BP1-CLTA [18]) | lowest phenotypically active concentration (HepG2-TUBA1B-RELA [19]) | lowest phenotypically active concentration (WPMY1-ACTB-RAB5A [20]) | lowest phenotypically active concentration (WPMY1-TP53BP1-CLTA [23]) | lowest phenotypically active concentration (WPMY1-TUBA1B-RELA [24])
1 µM: lowest phenotypically active concentration (A549-CANX-COX4 [13]) | lowest phenotypically active concentration (A549-TP53BP1-CLTA [14]) | lowest phenotypically active concentration (HepG2-ACTB-RAB5A [15]) | lowest phenotypically active concentration (HepG2-CANX-COX4 [16]) | lowest phenotypically active concentration (WPMY1-CANX-COX4 [21]) | lowest phenotypically active concentration (WPMY1-GM130-SQSTM1 [22])
active: phenotypically active (A549-CANX-COX4 [1]) 1 | phenotypically active (A549-TP53BP1-CLTA [2]) 1 | phenotypically active (HepG2-ACTB-RAB5A [3]) 1 | phenotypically active (HepG2-CANX-COX4 [4]) 1 | phenotypically active (HepG2-GM130-SQSTM1 [5]) 1 | phenotypically active (HepG2-TP53BP1-CLTA [6]) 1 | phenotypically active (HepG2-TUBA1B-RELA [7]) 1 | phenotypically active (WPMY1-ACTB-RAB5A [8]) 1 | phenotypically active (WPMY1-CANX-COX4 [9]) 1 | phenotypically active (WPMY1-GM130-SQSTM1 [10]) 1 | phenotypically active (WPMY1-TP53BP1-CLTA [11]) 1 | phenotypically active (WPMY1-TUBA1B-RELA [12]) 1

O=C(c1ccc(C(=O)N2CCC(N3CCCC3)CC2)c(Nc2ccccc2)c1)N1CCC(N2CCCC2)CC1
inactive: phenotypically active (A549-CANX-COX4 [1]) 0 | phenotypically active (A549-TP53BP1-CLTA [2]) 0 | phenotypically active (HepG2-ACTB-RAB5A [3]) 0 | phenotypically active (HepG2-CANX-COX4 [4]) 0 | phenotypically active (HepG2-TP53BP1-CLTA [6]) 0 | phenotypically active (HepG2-TUBA1B-RELA [7]) 0 | phenotypically active (WPMY1-ACTB-RAB5A [8]) 0 | phenotypically active (WPMY1-CANX-COX4 [9]) 0 | phenotypically active (WPMY1-GM130-SQSTM1 [10]) 0 | phenotypically active (WPMY1-TP53BP1-CLTA [11]) 0 | phenotypically active (WPMY1-TUBA1B-RELA [12]) 0
active: phenotypically active (HepG2-GM130-SQSTM1 [5]) 1
9 µM: lowest phenotypically active concentration (HepG2-GM130-SQSTM1 [17])

CCN(CC)CCCC(C)Nc1ccnc2cc(Cl)ccc12 (centres undefined) [chloroquine]
inactive: phenotypically active (A549-CANX-COX4 [1]) 0
3 µM: lowest phenotypically active concentration (HepG2-ACTB-RAB5A [15]) | lowest phenotypically active concentration (HepG2-GM130-SQSTM1 [17]) | lowest phenotypically active concentration (WPMY1-ACTB-RAB5A [20]) | lowest phenotypically active concentration (WPMY1-CANX-COX4 [21]) | lowest phenotypically active concentration (WPMY1-GM130-SQSTM1 [22])
9 µM: lowest phenotypically active concentration (A549-TP53BP1-CLTA [14]) | lowest phenotypically active concentration (HepG2-CANX-COX4 [16]) | lowest phenotypically active concentration (HepG2-TP53BP1-CLTA [18]) | lowest phenotypically active concentration (WPMY1-TP53BP1-CLTA [23]) | lowest phenotypically active concentration (WPMY1-TUBA1B-RELA [24])
1 µM: lowest phenotypically active concentration (HepG2-TUBA1B-RELA [19])
active: phenotypically active (A549-TP53BP1-CLTA [2]) 1 | phenotypically active (HepG2-ACTB-RAB5A [3]) 1 | phenotypically active (HepG2-CANX-COX4 [4]) 1 | phenotypically active (HepG2-GM130-SQSTM1 [5]) 1 | phenotypically active (HepG2-TP53BP1-CLTA [6]) 1 | phenotypically active (HepG2-TUBA1B-RELA [7]) 1 | phenotypically active (WPMY1-ACTB-RAB5A [8]) 1 | phenotypically active (WPMY1-CANX-COX4 [9]) 1 | phenotypically active (WPMY1-GM130-SQSTM1 [10]) 1 | phenotypically active (WPMY1-TP53BP1-CLTA [11]) 1 | phenotypically active (WPMY1-TUBA1B-RELA [12]) 1

Nc1nc(N)nc(-c2cc(Cl)ccc2Cl)n1 [Irsogladine maleate]
inactive: phenotypically active (A549-CANX-COX4 [1]) 0 | phenotypically active (A549-TP53BP1-CLTA [2]) 0 | phenotypically active (HepG2-ACTB-RAB5A [3]) 0 | phenotypically active (HepG2-CANX-COX4 [4]) 0 | phenotypically active (HepG2-GM130-SQSTM1 [5]) 0 | phenotypically active (HepG2-TP53BP1-CLTA [6]) 0 | phenotypically active (HepG2-TUBA1B-RELA [7]) 0 | phenotypically active (WPMY1-ACTB-RAB5A [8]) 0 | phenotypically active (WPMY1-CANX-COX4 [9]) 0 | phenotypically active (WPMY1-GM130-SQSTM1 [10]) 0 | phenotypically active (WPMY1-TP53BP1-CLTA [11]) 0 | phenotypically active (WPMY1-TUBA1B-RELA [12]) 0
